Only some compounds are listed: those with a hit (about 3.4% of all), similar ones and a draw of the others.
TEAD-YAP block: TEAD-YAP interaction inhibition | inhibition, % at 9.12 µM | HEK-TIYL cells, TEAD-Gal4/YAP UAS-luciferase luminescence | actives 1.4% (n = 640,000); in the data active = inhibition above about 32%
GPR151 ag: activators of human GPR151; actives 1% (n = 650,000); PathHunter beta-arrestin GPR151 cells, luminescence; Q8TDV0; activation, % at 11.2 µM; in the data active = activation above about 4.9%
Target sequence (Q8TDV0 whole entry, looked up): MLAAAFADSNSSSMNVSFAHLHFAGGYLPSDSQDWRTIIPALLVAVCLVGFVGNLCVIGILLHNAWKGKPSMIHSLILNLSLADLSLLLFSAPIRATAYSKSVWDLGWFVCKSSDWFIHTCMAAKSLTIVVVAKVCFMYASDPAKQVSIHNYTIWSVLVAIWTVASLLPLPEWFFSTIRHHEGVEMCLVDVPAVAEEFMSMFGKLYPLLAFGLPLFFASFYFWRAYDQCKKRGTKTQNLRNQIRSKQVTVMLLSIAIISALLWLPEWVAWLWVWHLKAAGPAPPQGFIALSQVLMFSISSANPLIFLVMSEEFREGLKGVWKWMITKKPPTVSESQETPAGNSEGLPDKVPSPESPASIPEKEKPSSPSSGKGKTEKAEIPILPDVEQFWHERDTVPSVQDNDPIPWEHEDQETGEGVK
FBW7 act: human FBW7 E3 ligase activation, primary screen | AID 1259310 | AlphaScreen FBW7–phospho-cyclin E peptide binding, activator screen | Q969H0 | actives 0.13% (n = 650,000) | normalized activity (activation), % at 26.1 µM; in the data active = normalized activity above about 1.9%;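 also: purified mutant Fbw7 with reduced substrate affinity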
MITF inh: inhibitors of human MITF. AlphaScreen MITF homodimerization, bead proximity signal. O75030. AID 1259374. inhibition, % at 2.6 µM. actives 0.91% (n = 650,000); in the data active = inhibition above about 50%
MITF inh conf: human MITF inhibition, confirmation; shares compounds with MITF inh; inhibition, % at 2.6 µM; AID 1259372; actives 16% (n = 4,700); AlphaScreen MITF homodimerization, biotin/His-MITF beads;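 active = inhibition above a cutoff derived from the DMSO control wells, cut at about 28% in these data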;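 also: inhibitors lower the bead chemiluminescence by keeping MITF from dimerizing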
AlphaScreen DR: AlphaScreen optical interference, dose response counter-screen; AlphaScreen optical interference counterscreen, cell-free; actives 6% (n = 480); AID 1259373; IC50, µM; shares compounds with MITF inh; call rule not given here
AlphaScreen intf2: AlphaScreen optical interference, counter-screen; shares compounds with MITF inh; LysRS AlphaScreen counterscreen, signal interference, triplicate; inhibition, % at 2.6 µM; actives 7.6% (n = 4,700); AID 1259376;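 active = inhibition above a cutoff derived from the DMSO control wells, cut at about 30% in these data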
A number is an active result.

CN(c1ccc(C(=O)NCc2ccccn2)cc1)S(=O)(=O)c1ccc(Cl)cc1 was read as TEAD-YAP block inactive, GPR151 ag inactive, FBW7 act inactive, MITF inh 58, MITF inh conf inactive and AlphaScreen intf2 inactive.
`C/C=C/c1ccc(OCCOCCN2CCCC(C)C2)c(OC)c1` (centres undefined) gave TEAD-YAP block inactive, GPR151 ag inactive, FBW7 act inactive, MITF inh 52.9, MITF inh conf inactive and AlphaScreen intf2 inactive.
For O=C(Nc1ccccn1)C1(c2cccs2)CCOCC1 the results were TEAD-YAP block inactive, GPR151 ag inactive, FBW7 act inactive and MITF inh inactive.
For COc1ccc(S(=O)(=O)N(CC(=O)O)c2cccc(Cl)c2)cc1 the results were TEAD-YAP block inactive, GPR151 ag inactive, FBW7 act inactive and MITF inh inactive.
`O=C(O)c1cc(NN=C2CCCC2)ccc1Cl` gave TEAD-YAP block inactive, GPR151 ag inactive, FBW7 act inactive, MITF inh 71.8, MITF inh conf 72.8, AlphaScreen DR inactive and AlphaScreen intf2 inactive.
For N#Cc1ccc(/C=C(\C(=O)C(=O)O)c2ccc3ccccc3n2)cc1 the results were TEAD-YAP block inactive, GPR151 ag inactive, FBW7 act inactive and MITF inh inactive.
Screening Cc1ccc(O)c(C2=Nc3ccccc3N=C(c3cccc(Br)c3)C2)c1 returned TEAD-YAP block inactive, GPR151 ag inactive, FBW7 act inactive and MITF inh inactive.
`O=C1C(=O)N(c2nc3ccccc3s2)C(c2cccc(F)c2)/C1=C(\O)c1ccccc1` (centres undefined) gave TEAD-YAP block inactive, GPR151 ag inactive, FBW7 act inactive and MITF inh inactive.
`C/C=C/c1ccc(OCCN2CC(C)OC(C)C2)c(OC)c1` (centres undefined) gave TEAD-YAP block inactive, GPR151 ag inactive, FBW7 act inactive, MITF inh 64.3, MITF inh conf inactive and AlphaScreen intf2 inactive.
CC(=O)c1ccc(NC(=O)CSc2nnc(-c3ccc([N+](=O)[O-])cc3)n2C)cc1 was read as TEAD-YAP block inactive, GPR151 ag inactive, FBW7 act inactive and MITF inh inactive.
For C=CCc1cc(OC)ccc1OCCCNCCOC the results were TEAD-YAP block inactive, GPR151 ag inactive, FBW7 act inactive, MITF inh 62, MITF inh conf inactive and AlphaScreen intf2 inactive.
For O=C(O)c1nsnc1C(O)C(O)C(=O)O (centres undefined) the results were TEAD-YAP block inactive, GPR151 ag inactive, FBW7 act inactive, MITF inh 68.0, MITF inh conf inactive and AlphaScreen intf2 inactive.
`CCOC(=O)N1CCN(C(=S)Nc2cc(Cl)ccc2OC)CC1` gave TEAD-YAP block inactive, GPR151 ag inactive, FBW7 act inactive and MITF inh inactive.
For COC(=O)C1=C(C)N(Cc2ccc(C)cc2)C(=O)/C1=C\c1ccc(F)cc1 the results were TEAD-YAP block inactive, GPR151 ag inactive, FBW7 act inactive and MITF inh inactive.
O=c1c2sc(=S)n(Cc3ccco3)c2nc(SCc2ccc(F)cc2Cl)n1-c1ccccc1 was read as TEAD-YAP block inactive, GPR151 ag inactive, FBW7 act inactive, MITF inh 51, MITF inh conf inactive and AlphaScreen intf2 inactive.
CC(=C\c1ccccc1)/C=C1/SC(=O)N(CC(=O)Nc2ccc(C(=O)O)cc2)C1=O was read as TEAD-YAP block inactive, GPR151 ag inactive, FBW7 act inactive and MITF inh inactive.
Screening O=C(Cn1ccccc1=S)c1ccccc1 returned TEAD-YAP block inactive, GPR151 ag inactive, FBW7 act inactive, MITF inh 63, MITF inh conf inactive and AlphaScreen intf2 inactive.
Screening COc1cc(CN2CCCCC2)c([N+](=O)[O-])cc1OC returned TEAD-YAP block inactive, GPR151 ag inactive, FBW7 act inactive and MITF inh inactive.
CC(C)(C)NCCOCCOc1ccccc1-c1ccccc1 was read as TEAD-YAP block inactive, GPR151 ag inactive, FBW7 act inactive, MITF inh 63, MITF inh conf inactive and AlphaScreen intf2 inactive.
COc1ccccc1NS(=O)(=O)c1cccc(NC(=O)NC2(C(F)(F)F)Oc3ccc(Cl)cc3O2)c1 (centres undefined) was read as TEAD-YAP block inactive, GPR151 ag inactive, FBW7 act inactive, MITF inh 68, MITF inh conf inactive and AlphaScreen intf2 inactive.
For N/C(=N/OC(=O)c1ccccc1[N+](=O)[O-])c1nonc1N the results were TEAD-YAP block inactive, GPR151 ag inactive, FBW7 act inactive and MITF inh inactive.
`Cc1cc(C)c(C)c(OCCOCCNC(C)(C)C)c1` gave TEAD-YAP block inactive, GPR151 ag inactive, FBW7 act inactive, MITF inh 64, MITF inh conf inactive and AlphaScreen intf2 inactive.
Screening COc1ccc(/C=c2/sc3nc4c(C)c(C)ccc4n3c2=O)cc1 returned TEAD-YAP block inactive, GPR151 ag inactive, FBW7 act inactive and MITF inh inactive.
For Cc1cccc(NC(=O)CCS(=O)(=O)c2ccc3c(c2)SC(C)C(=O)N3)c1C (centres undefined) the results were TEAD-YAP block inactive, GPR151 ag inactive, FBW7 act inactive and MITF inh inactive.
For COc1ccccc1Cc1nc2ccccc2nc1SCC(=O)Nc1ccc(OC)c(OC)c1 the results were TEAD-YAP block inactive, GPR151 ag inactive, FBW7 act inactive, MITF inh 73.0, MITF inh conf inactive and AlphaScreen intf2 inactive.
Screening Cc1ccc(OCCCCN2CCNCC2)c([N+](=O)[O-])c1 returned TEAD-YAP block inactive, GPR151 ag inactive, FBW7 act inactive, MITF inh 80, MITF inh conf inactive and AlphaScreen intf2 inactive.
Cc1cc(C)n(CCCNCC(O)COc2ccc(C(=O)c3ccccc3)cc2)n1 (centres undefined) was read as TEAD-YAP block inactive, GPR151 ag inactive, FBW7 act inactive, MITF inh 59.9, MITF inh conf inactive and AlphaScreen intf2 inactive.
For COc1ccc(OC)c(-c2csc(NC(=O)c3n[nH]c(=O)c4ccccc34)n2)c1 the results were TEAD-YAP block inactive, GPR151 ag inactive, FBW7 act inactive and MITF inh inactive.
For COc1cccc(OC)c1Oc1ccc(C(F)(F)F)cn1 the results were TEAD-YAP block inactive, GPR151 ag inactive, FBW7 act inactive and MITF inh inactive.
O=C(O)Cc1ccc(N=Cc2cccc([N+](=O)[O-])c2O)cc1 was read as TEAD-YAP block inactive, GPR151 ag inactive, FBW7 act inactive, MITF inh 94.2, MITF inh conf inactive and AlphaScreen intf2 inactive.
CCOC(=O)C1CCCN(Cc2c(F)cccc2Cl)C1 (centres undefined) was read as TEAD-YAP block inactive, GPR151 ag inactive, FBW7 act inactive, MITF inh 53.6, MITF inh conf inactive and AlphaScreen intf2 inactive.
`O=C(NCCNCc1cccs1)c1ccc(F)cc1` gave TEAD-YAP block inactive, GPR151 ag inactive, FBW7 act inactive, MITF inh 55.3, MITF inh conf inactive and AlphaScreen intf2 inactive.
CC1CCCCC1NC(=O)Cn1ncc2c3ccccc3n(C)c2c1=O (centres undefined) was read as TEAD-YAP block inactive, GPR151 ag inactive, FBW7 act inactive and MITF inh inactive.

Bioassay records from PubChem BioAssay.
